In the supplement of paper PMC6279402:
Structures can show the parent of a compound that is named as a salt. ± gives the standard deviation of the averaged measurements.

Test system: A549
Experiment: relative viability (normalised to negative control = 1, bortezomib = 0) (fraction); higher = less cytotoxic
Details: inflammatory serum-free RHB-A with cytokines + LPS, 5 d + 24 h CellTiter-Blue
[1] = compound 30 nM, GSK126 pretreatment: 5 uM GSK126
[2] = compound 30 nM, GSK126 pretreatment: none (vehicle)
[3] = compound 300 nM, GSK126 pretreatment: 5 uM GSK126
[4] = compound 300 nM, GSK126 pretreatment: none (vehicle)

| Compound | relative viability [1] | relative viability [2] | relative viability [3] | relative viability [4] |
| --- | --- | --- | --- | --- |
| CC(=O)O[C@@]12CO[C@@H]1C[C@H](O)[C@@]1(C)C(=O)[C@H](O)C3=C(C)[C@@H](OC(=O)[C@H](O)[C@@H](NC(=O)OC(C)(C)C)c4ccccc4)C[C@@](O)([C@@H](OC(=O)c4ccccc4)[C@H]21)C3(C)C [Docetaxel] | 0.491 ± 0.058 | 0.349 ± 0.015 | 0.583 ± 0.053 | 0.429 ± 0.011 |
| Nc1ncnc2c1c(-c1cnc3[nH]ccc3c1)nn2C1CCCC1 | 0.767 ± 0.06 | 0.797 ± 0.071 | 0.494 ± 0.039 | 0.533 ± 0.069 |
| S=P(N1CC1)(N1CC1)N1CC1 [Thiotepa] | 1.01 ± 0.054 | 0.949 ± 0.017 | 0.919 ± 0.064 | 0.935 ± 0.032 |
| Nc1nc(Cl)nc2c1ncn2[C@@H]1O[C@H](CO)[C@@H](O)[C@@H]1F [Clofarabine] | 0.74 ± 0.12 | 0.693 ± 0.026 | 0.28 ± 0.047 | 0.256 ± 0.027 |
| Cc1cnc(NC(=O)Nc2cc(Br)c(C)cc2OC[C@@H]2CNCCO2)cn1 | 0.539 ± 0.03 | 0.607 ± 0.081 | 0.414 ± 0.05 | 0.338 ± 0.028 |
| CNC(=O)c1ccc(C)c(-n2c(C)cc(OCc3ccc(F)cc3F)c(Br)c2=O)c1 | 1.15 ± 0.17 | 0.936 ± 0.17 | 1.29 ± 0.13 | 0.974 ± 0.085 |
| O=C1C(c2c(O)[nH]c3ccccc23)=Nc2ccccc21 [Indirubin; INDIRUBIN] | 0.788 ± 0.038 | 0.796 ± 0.041 | 0.762 ± 0.078 | 0.807 ± 0.045 |
| CCS(=O)(=O)c1cccc(-c2cc(C(=O)NC3CCN(C)CC3)c(C)c3[nH]c4ncc(C)cc4c23)c1 | 0.702 ± 0.12 | 0.72 ± 0.058 | 0.553 ± 0.083 | 0.485 ± 0.031 |
| CN(C)Cc1cccc(N=C(c2ccccc2)c2c(O)[nH]c3cc(C(=O)N(C)C)ccc23)c1 | 0.839 ± 0.14 | 0.864 ± 0.16 | 0.954 ± 0.16 | 1.04 ± 0.16 |
| O=c1[nH]cc(F)c(=O)[nH]1 [5-Fluorouracil; Fluorouracil] | 0.96 ± 0.07 | 0.911 ± 0.063 | 0.865 ± 0.13 | 0.924 ± 0.026 |
| CCOc1cc2ncc(C#N)c(Nc3ccc(OCc4ccccn4)c(Cl)c3)c2cc1NC(=O)/C=C/CN(C)C [Neratinib] | 0.713 ± 0.16 | 0.675 ± 0.14 | 0.196 ± 0.014 | 0.183 ± 0.014 |
| COc1cc2c(Oc3ccc4[nH]c(C)cc4c3F)ncnc2cc1OCCCN1CCCC1 [Cediranib(AZD2171)] | 0.943 ± 0.053 | 0.968 ± 0.019 | 0.981 ± 0.11 | 0.996 ± 0.051 |
| CN1CC[C@H](c2c(O)cc(O)c3c(=O)cc(-c4ccccc4Cl)oc23)[C@H](O)C1 [Flavopiridol hydrochloride] | 0.774 ± 0.011 | 0.785 ± 0.025 | 0.00358 ± 0.0037 | 0.00865 ± 0.0022 |
| CC(C)(C)c1cnc(CSc2cnc(NC(=O)C3CCNCC3)s2)o1 | 0.859 ± 0.1 | 0.811 ± 0.056 | -0.00432 ± 0.0019 | -0.0017 ± 0.0016 |
| Cc1nc(N)sc1-c1ccnc(Nc2ccc(N3CCOCC3)cc2)n1 | 0.898 ± 0.061 | 0.913 ± 0.011 | 0.797 ± 0.1 | 0.72 ± 0.083 |
| COc1ccc2c3n(c(=NC(=O)c4cccnc4)nc2c1OC)CCN3 | 0.7 ± 0.049 | 0.75 ± 0.044 | 0.578 ± 0.14 | 0.735 ± 0.031 |
| Cc1c(CN2CCN(C(=O)[C@H](C)O)CC2)sc2c(N3CCOCC3)nc(-c3cnc(N)nc3)nc12 | 0.678 ± 0.048 | 0.754 ± 0.063 | 0.15 ± 0.033 | 0.172 ± 0.013 |
| O=C(c1ccc(/C=C/c2n[nH]c3ccccc23)cc1)N1CCNCC1 | 0.843 ± 0.022 | 0.862 ± 0.046 | 0.957 ± 0.065 | 1.04 ± 0.091 |
| N#CCNC(=O)c1ccc(-c2ccnc(Nc3ccc(N4CCOCC4)cc3)n2)cc1 | 0.933 ± 0.027 | 0.961 ± 0.042 | 1.22 ± 0.083 | 1.4 ± 0.038 |
| COc1cc(Nc2ncc(F)c(Nc3ccc4c(n3)NC(=O)C(C)(C)O4)n2)cc(OC)c1OC [R406(free base); R406] | 0.92 ± 0.13 | 0.896 ± 0.067 | 1.23 ± 0.096 | 1.22 ± 0.087 |
| Nc1cc(C(F)(F)F)c(-c2cc(N3CCOCC3)nc(N3CCOCC3)n2)cn1 | 0.85 ± 0.082 | 0.771 ± 0.058 | 0.664 ± 0.064 | 0.751 ± 0.052 |
| O=c1cc(N2CCOCC2)oc2c(-c3cccc4c3sc3ccccc34)cccc12 | 0.877 ± 0.026 | 0.869 ± 0.057 | 0.922 ± 0.055 | 0.919 ± 0.072 |
| CCOc1ccn(-c2ccc(F)cc2)c(=O)c1C(=O)Nc1ccc(Oc2ccnc(N)c2Cl)c(F)c1 | 0.905 ± 0.21 | 0.914 ± 0.17 | 0.977 ± 0.21 | 1.08 ± 0.16 |
| Nc1ncnc2c1c(-c1cccc(OCc3ccccc3)c1)cn2C1CC(CN2CCCC2)C1 (stereo not drawn) | 0.733 ± 0.037 | 0.748 ± 0.028 | 0.287 ± 0.021 | 0.333 ± 0.059 |
| Cn1c(=O)n(-c2ccc(C(C)(C)C#N)cc2)c2c3cc(-c4cnc5ccccc5c4)ccc3ncc21 | 0.581 ± 0.063 | 0.624 ± 0.034 | 0.209 ± 0.0083 | 0.21 ± 0.0091 |
| CO[C@@H](C(=O)N1Cc2[nH]nc(NC(=O)c3ccc(N4CCN(C)CC4)cc3)c2C1)c1ccccc1 | 0.626 ± 0.07 | 0.622 ± 0.05 | 0.488 ± 0.032 | 0.504 ± 0.058 |
| CC1=C(/C=C/C(C)=C/C=C/C(C)=C/C(=O)O)C(C)(C)CCC1 [Retinoic acid; Tretinoin; 13-cis-retinoic acid] | 1.04 ± 0.088 | 0.922 ± 0.043 | 1.34 ± 0.05 | 1.14 ± 0.064 |
